System: T1, YSK1
T1 construct: gene STK25
Settings: concentration: 1 μM, replicates: in singlicate; n = 1
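Also: KINOMEscan kinase panel screen.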

SMILES | %Inh [%]
CCn1c(-c2nonc2N)nc2c(C#CC(C)(C)O)ncc(OCCCCN)c21.O=C(O)C(F)(F)F.O=C(O)C(F)(F)F [GSK507274] | 0
COc1cc2c(cc1OCCN1CCNCC1)ncc1c3ccc(C#N)cc3[nH]c21 | 1
COc1cccc(C(=O)Nc2cccc(Oc3ccc4nc(NC(=O)C5CC5)cn4n3)c2)c1 | 0
FC(F)(F)c1ccc(/C=C/c2cncnc2Nc2ccc3[nH]c(Cc4ccccc4)nc3c2)cc1 [GW709199] | 0
Cc1cccc(Nc2nc(N[C@H]3CCNC3)ncc2C(N)=O)c1.Cl [GSK2197149] | 52
NCCCC(NC(=O)c1cc(Br)c(-c2ccnc3[nH]ccc23)s1)c1ccccc1.O=C(O)C(F)(F)F.O=C(O)C(F)(F)F (centres unmarked) [GSK1287544] | 0
CC(C)(C)c1ccc2nccc(Nc3cccc(O)c3)c2c1 [GW856795] | 0
c1ccc(-c2n[nH]cc2Nc2ccnc3ccccc23)nc1 [GW694077] | 12
COc1cccc(NC(=O)NC2CCN(c3ccnc(Nc4cc(OC)c(OC)c(OC)c4)n3)C2)c1 (centres unmarked) [GSK1379763] | 6
COC(=O)Nc1nc2ccc(Oc3ccc(NC(=O)Nc4cc(C(F)(F)F)ccc4F)cc3)cc2n1C.Cl [GW692089] | 0
COc1cccc(C2=C(Nc3ccc(Cl)c(C(=O)O)c3)C(=O)NC2=O)c1 [SB-390769] | 0
COc1cc(Nc2nccc(-c3c(-c4cccc(NC(=O)c5c(F)cccc5F)c4)nn4ccccc34)n2)cc(OC)c1OC [GSK323521] | 3
Cn1cc(-c2[nH]c3cc(NC(=O)[C@H](N)C4CCCCC4)cc4c3c2C=NNC4=O)cn1 | 47
Nc1ncc(-c2cccnc2)c2scc(-c3ccc4c(c3)CCN4C(=O)Cc3ccccc3)c12 [GSK683281] | 27
CCCCc1nn2ncccc2c1-c1ccnc(Nc2ccc(N3CCN(C)CC3)cc2)n1 [GW684941] | 0
O=C(Nc1n[nH]c2cc(-c3ccoc3)ccc12)C1CC1 [SB-738481] | 0
Cl.c1ccc(-c2ccc3c(Nc4ccc5[nH]ncc5c4)ccnc3c2)nc1 [GW440137] | 9
Cn1cc(-c2ccc3c(c2)CCN3C(=O)Cc2cccc(Cl)c2)c2c(N)ncnc21 [GSK2606590] | 18
COc1cccc(-c2ccc3c(NC(=O)C4CC4)n[nH]c3n2)c1 [SB-710903] | 0
Nc1ncc(-c2ccc3nccc(-c4ccncc4)c3c2)cc1S(=O)(=O)N1CCOCC1 [GSK1627798] | 0
COc1cc(Nc2nccc(N3CCC(NC(=O)Nc4cccc(C(C)=O)c4)C3)n2)cc(OC)c1OC (centres unmarked) [GSK1379753] | 2
COCCOCCOc1cc2ncc3c4ccc(C#N)cc4[nH]c3c2cc1OC | 0
COc1ccc(Nc2nccc(NCCNC(=O)c3cc4ccccc4s3)n2)cc1 [GSK1379896] | 0
COC(=O)Nc1nc2cc(Oc3ccc(NC(=O)Nc4cc(C(F)(F)F)ccc4F)cn3)ccc2[nH]1.Cl.Cl [GW681170] | 0
O=C(Nc1n[nH]c2nc(-c3ccc(O)cc3)ccc12)C1CC1 [SB-710363] | 0

System: T2, YSK4
T2 construct: gene MAP3K19
Settings: concentration: 1 μM, replicates: in singlicate; n = 1

SMILES | %Inh [%]
Nc1n[nH]c2cnc(-c3ccccc3)cc12 [SB-642124] | 95.9
CN(c1ccc(NC(=O)Nc2cc(C(F)(F)F)ccc2F)cc1)c1ccnc(Nc2ccc(S(N)(=O)=O)cc2)n1 [GW809893] | 99.1
CC(C)c1nc(-c2cccc(NS(=O)(=O)c3c(F)cccc3F)c2F)c(-c2ccnc(Nc3ccc(N4CCOCC4)nc3)n2)s1 [GSK2008607] | 85
O=C(Nc1cccc(-c2nn3ncccc3c2-c2ccnc(Nc3ccccc3)n2)c1)c1c(F)cccc1F [GSK198271] | 18
O=C(Nc1ccccc1F)NC1CCN(c2ccnc(Nc3ccc(F)cc3)n2)CC1 [GSK1379800] | 14
Cl.c1ccc(-c2ccc3c(Nc4ccc5[nH]ccc5c4)ccnc3c2)nc1 [GW440138] | 51
COc1ccc(CNC(=O)NC2CCN(c3ccnc(Nc4ccc(F)cc4)n3)CC2)cc1 [GSK1379788] | 14
CN(C)Cc1ccc(-c2ccc3c(Nc4ccc(Oc5ccccn5)cc4)ccnc3c2)o1 [GW567148] | 30
CNC(=O)c1ccccc1Nc1nc(Nc2ccc(N3CCOCC3)cc2)ncc1Cl.Cl [GSK1576028] | 99.9
CCS(=O)(=O)c1ccc(OC)c(Nc2nccc(-c3c(-c4cccc(NC(=O)c5c(F)cccc5F)c4)nn4ncccc34)n2)c1 [GSK326180] | 33
c1ccc(Oc2ccc(Nc3ccnc4cc(-c5ccc(CNCCN6CCOCC6)o5)ccc34)cc2)nc1 [GW567145] | 35
Cc1ccc(C)c(NC(=O)NC2CCN(c3ccnc(Nc4ccc(F)cc4)n3)C2)c1 (centres unmarked) [GSK1379720] | 29
CCn1c(-c2nonc2N)nc2c(C#CC(C)(C)O)ncc(OCCCCN)c21.O=C(O)C(F)(F)F.O=C(O)C(F)(F)F [GSK507274] | 99.4
COc1cc2c(cc1OCCN1CCNCC1)ncc1c3ccc(C#N)cc3[nH]c21 | 87
COc1cccc(C(=O)Nc2cccc(Oc3ccc4nc(NC(=O)C5CC5)cn4n3)c2)c1 | 100
FC(F)(F)c1ccc(/C=C/c2cncnc2Nc2ccc3[nH]c(Cc4ccccc4)nc3c2)cc1 [GW709199] | 73
Cc1cccc(Nc2nc(N[C@H]3CCNC3)ncc2C(N)=O)c1.Cl [GSK2197149] | 90
NCCCC(NC(=O)c1cc(Br)c(-c2ccnc3[nH]ccc23)s1)c1ccccc1.O=C(O)C(F)(F)F.O=C(O)C(F)(F)F (centres unmarked) [GSK1287544] | 95.2
CC(C)(C)c1ccc2nccc(Nc3cccc(O)c3)c2c1 [GW856795] | 0

SMILES | %Inh [%]
c1ccc(-c2n[nH]cc2Nc2ccnc3ccccc23)nc1 [GW694077] | 99.1
COc1cccc(NC(=O)NC2CCN(c3ccnc(Nc4cc(OC)c(OC)c(OC)c4)n3)C2)c1 (centres unmarked) [GSK1379763] | 31
COC(=O)Nc1nc2ccc(Oc3ccc(NC(=O)Nc4cc(C(F)(F)F)ccc4F)cc3)cc2n1C.Cl [GW692089] | 36
COc1cccc(C2=C(Nc3ccc(Cl)c(C(=O)O)c3)C(=O)NC2=O)c1 [SB-390769] | 100
COc1cc(Nc2nccc(-c3c(-c4cccc(NC(=O)c5c(F)cccc5F)c4)nn4ccccc34)n2)cc(OC)c1OC [GSK323521] | 93.6
Cn1cc(-c2[nH]c3cc(NC(=O)[C@H](N)C4CCCCC4)cc4c3c2C=NNC4=O)cn1 | 100
Nc1ncc(-c2cccnc2)c2scc(-c3ccc4c(c3)CCN4C(=O)Cc3ccccc3)c12 [GSK683281] | 46
CCCCc1nn2ncccc2c1-c1ccnc(Nc2ccc(N3CCN(C)CC3)cc2)n1 [GW684941] | 57
O=C(Nc1n[nH]c2cc(-c3ccoc3)ccc12)C1CC1 [SB-738481] | 89
Cl.c1ccc(-c2ccc3c(Nc4ccc5[nH]ncc5c4)ccnc3c2)nc1 [GW440137] | 51
Cn1cc(-c2ccc3c(c2)CCN3C(=O)Cc2cccc(Cl)c2)c2c(N)ncnc21 [GSK2606590] | 98.2
COc1cccc(-c2ccc3c(NC(=O)C4CC4)n[nH]c3n2)c1 [SB-710903] | 92.3
Nc1ncc(-c2ccc3nccc(-c4ccncc4)c3c2)cc1S(=O)(=O)N1CCOCC1 [GSK1627798] | 88
COc1cc(Nc2nccc(N3CCC(NC(=O)Nc4cccc(C(C)=O)c4)C3)n2)cc(OC)c1OC (centres unmarked) [GSK1379753] | 75
COCCOCCOc1cc2ncc3c4ccc(C#N)cc4[nH]c3c2cc1OC | 93.7
COc1ccc(Nc2nccc(NCCNC(=O)c3cc4ccccc4s3)n2)cc1 [GSK1379896] | 0
COC(=O)Nc1nc2cc(Oc3ccc(NC(=O)Nc4cc(C(F)(F)F)ccc4F)cn3)ccc2[nH]1.Cl.Cl [GW681170] | 87
O=C(Nc1n[nH]c2nc(-c3ccc(O)cc3)ccc12)C1CC1 [SB-710363] | 92.2

Reference: paper PMC5540273 (PLoS ONE, 2017)
